Assay outcomes as filed in PubChem.
Most compounds without a hit are left out; they make up all but 11% or so of the library.
Pf growth 96h – P. falciparum growth inhibition at 96 hour, primary screen for plastid delayed-death inhibitors | P. falciparum luciferase reporter growth, 96 h | Potency, µM (doses to about 28.7 µM), for inactives: top-dose activity change, negative = inhibition, most hits filed as inhibitors | actives 6.9% (n = 320,000) | AID 504834; further: on the % scale 0 is the no-effect control and ±100 the full control effect
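Delayed-death screen, second-generation endpoint: infected erythrocytes, 2% hematocrit, 0.05% parasitemia final; 96 hours at 37 C, 5% CO2; luciferase detection reagent; luminescence decrease equals reduced growth.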
AMA1 RON2 block – AMA1-RON2 (P. falciparum) interaction inhibition; AlphaScreen AMA1-biotinylated RON2 peptide binding; actives 0.2% (n = 360,000); Potency, µM (doses to about 58.2 µM), for inactives: top-dose activity change, negative = inhibition, most hits filed as inhibitors;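 further: 0% = vehicle wells and -100% = peptide control; nearly all actives have a fitted effect of over 45% in size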
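AMA1 (3D7) with his tag at 25 nM final met compounds first, then biotinylated RON2 peptide at 25 nM; detection used donor plus acceptor beads, 10 µg/mL apiece, read by AlphaScreen after 30 min at room temperature.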
Pf growth 48h – inhibits P. falciparum growth in the first generation, 48 h. P. falciparum luciferase growth in erythrocytes, 48 h. actives 5.9% (n = 310,000). Potency, µM (series often up to 28.7 µM), without a hit: top-dose activity change, negative = inhibition, usual class: inhibitors; further: on the % scale 0 is the no-effect control and ±100 the full control effect
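Here the parasites carry a stable luciferase gene and grow inside erythrocytes in Albumax-based RPMI medium with compound for one erythrocytic cycle. Activity is scored as loss of luminescent signal.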
Sm TGR inh – blocks Schistosoma mansoni thioredoxin glutathione reductase; Potency, µM (titrated, usually from 114 µM), inactives show at the highest dose activity change, negative = inhibition, hits mostly inhibitors; purified TGR, DTNB reduction, TNB absorbance 405 nm; Q962Y6; actives 3% (n = 360,000); further: on the % scale 0 is the no-effect control and ±100 the full control effect; nearly all actives have a fitted effect of over 60% in size
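Kinetic colorimetric format: TGR-catalysed, NADPH-driven DTNB reduction monitored via TNB absorbance. Enzyme dispensed at 20 nM; compound exposure 15 min at room temperature before reaction start.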
NS1 function inh – influenza NS1 inhibition. actives 0.4% (n = 270,000). Potency, µM (highest dose often 46.1 µM), without a hit: at the top dose activity, positive = more growth. AID 2326; calls by dose curve; further: actives are rising curves; nearly all actives have a fitted effect of over 50% in size
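OD600 was taken as the measure of yeast growth restored by compound in an NS1-expressing S. cerevisiae strain. Cells had been washed out of glucose medium and diluted 1:100 into galactose -URA medium, pH 6.0.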
The depositor's hits bear a star; u = inconclusive; x = no result shown; [ ] = remark or other dose. Unless noted, the call rests on the fitted dose curve; in most records, active means well fitted curve in the direction sought with a large enough effect; inconclusive means small, poorly fitted or top-dose-only effect, or another doubt; inactive means no such curve, though single readings can be large; an effect the other way counts as inactive or inconclusive. Potency means the concentration at half of the fitted maximal effect.

SMILES | Pf growth 96h | AMA1 RON2 block | Pf growth 48h | Sm TGR inh | NS1 function inh
Cn1c(N)c(C(=O)COC(=O)c2ccc(OC(F)F)cc2)c(=O)n(C)c1=O | 25.4% | 5.3% | u | -8.2% | x
Cc1[nH]c(=O)[nH]c(=O)c1CSCC(=O)OCC(=O)c1ccc(Br)cc1 | -8.0% | -6.7% | 11.9% | 9.3% | x
Cc1ccc(NC(=O)CSc2ncnc3ccccc23)cc1S(=O)(=O)N1CCCCC1 | u | -5.2% | u | 0.7% | 9.5%
CC(Oc1ccc(C(C)(C)C)cc1)C(=O)NC1CC(C)(C)NC(C)(C)C1 (centres undefined) | 0.0% | -3.0% | -3.9% | -13.2% | 11.5%
CCOc1ccc2nc(NC(NC(C)=O)(C(=O)OC)C(F)(F)F)sc2c1 (centres undefined) | 7.38µM* | 2.8% | 4.5% | 8.2% | -8.7%
CCOc1ccccc1CNC(=O)C1CCN(S(=O)(=O)c2c(C)noc2/C=C/c2ccc(C)cc2)CC1 | x | x | x | -1.8% | x
Cc1ccccc1-n1c(O)c(C(c2ccncc2)c2c(O)n(-c3ccccc3C)c(=O)[nH]c2=O)c(=O)[nH]c1=O | 4.8% | -0.1% | -3.2% | 1.12µM* | 1.9%
Cc1ccc(-c2csc3ncnc(N4CCN(S(=O)(=O)c5ccc(C#N)cc5)CC4)c23)cc1 | x | -6.3% | x | x | x
COC(=O)c1ccc(N2CCN(S(=O)(=O)c3c(C)cc(C)cc3C)CC2)c([N+](=O)[O-])c1 | u | 3.7% | 11.7µM* | -16.7% | 14.0%
COc1ccc(CCN(C)C(=O)CSc2nnnn2C)cc1OC | 10.4µM* | 0.9% | 27.3% | -5.7% | x
CCC(=O)N1CCC1(C)C(=O)Nc1cccc(OC)c1 (centres undefined) | x | -0.4% | x | x | x
C/C=C\C=C\C(=O)N1CC2(CC(c3cccc(NC(=O)CC)c3)=NO2)C[C@H]1C(N)=O (some centres undefined) | 60.8% | -3.6% | 30.4% | 2.51µM* | -4.0%
O=C(C[C@@H]1C/C=C\C[C@H](Cc2ccc(F)cc2)C(=O)OC[C@H]2CCCN2C1=O)NCCO | x | 1.7% | x | x | x
O=c1c2c([nH]c3ccccc13)CCCCC2 | 1.65µM* | 1.2% | 1.65µM* | 5.2% | -70.4%
COC(=O)C[C@H]1C=C[C@H](NC(=O)C2CCOCC2)[C@@H](CO)O1 | x | -9.7% | x | x | x
COc1ccc(NC(=O)Nc2nnc(N(CC(C)C)CC(C)C)s2)c(OC)c1 | x | x | x | 1.2% | x
COc1cc(C)cc2c(-c3c(O)cc(O)c4c3C[C@H](C)N[C@@H]4C)cc(-c3cc(-c4c(O)cc(O)c5c4C[C@H](C)N[C@@H]5C)c4cc(C)cc(OC)c4c3O)c(O)c12 | x | x | x | x | 7.94µM*
CC12CC3(C)CC(C)(C1)CC(C(=O)NC1=NCCS1)(C2)C3 | x | 8.2% | x | x | x
COc1ccc(OC)c(CCNC(=O)CC2(CC3=NS(=O)(=O)c4ccccc4N3)CCCC2)c1 | 16.0% | -0.1% | u | -16.3% | -0.1%
COC(=O)c1ccc2c(c1)NC(=O)C(N1CCOCC1)S2 (centres undefined) | 80.1% | 13.6% | 6.6% | 7.7% | -10.1%
Cc1cc(OCC(=O)OCC(=O)NCc2cccs2)ccc1Cl | x | 72.3% | x | x | x
N#Cc1nc(Cc2cccc3ccccc23)oc1NCC1CCCO1 (centres undefined) | 7.38µM* | -10.6% | x | -3.2% | -48.7%
Cc1ccc(/C=C2\C(=O)NC(=S)N(c3ccccc3F)C2=O)s1 | 4.2% | 13.5% | 6.6% | 7.94µM* | 5.9%
Nc1nonc1C(=O)NCCNC(=O)c1cccc(Cl)c1 | -19.2% | 10.8% | 6.1% | 2.6% | -2.0%
COc1ccccc1N1CCN(C(c2ccc(N(C)C)cc2)c2nnnn2CCc2ccccc2)CC1 (centres undefined) | u | 20µM* | 9.28µM* | 39.8µM* | 11.4%
SMILES | Pf growth 96h | AMA1 RON2 block | Pf growth 48h | Sm TGR inh | NS1 function inh
O=S(=O)(c1ccccc1)N(CC(O)Cn1c2ccccc2c2ccccc21)c1ccccc1 (centres undefined) | 2.33µM* | -5.0% | u | 8.2% | 22.2%
COc1ccc(S(=O)(=O)N2CCCCC2)cc1NC(=O)CN(Cc1ccco1)Cc1ccco1 | u | -5.6% | 11.7µM* | u | x
Cc1ccsc1CN(C)C(=O)CN1C(=O)NC(c2ccccc2)(c2ccccc2)C1=O | 9.28µM* | -6.9% | 13.1µM* | 2.9% | x
NC(=O)c1nsc(C(=O)N(c2ccc3c(c2)OCO3)C(C(=O)NCC2CCCO2)c2ccc(F)cc2)c1N (centres undefined) | 34.1% | -1.3% | u | -31.7% | 9.5%
O=C(NCc1cccnc1)/C(=C/c1ccc(-c2cccc(Cl)c2)o1)S(=O)(=O)c1ccccc1 | 3.29µM* | 13.6% | 13.1µM* | u | -10.7%
CC(=O)[C@@H]1[C@@H]2C(=O)N(Cc3ccccc3)C(=O)[C@@H]2C2c3ccccc3C=CN21 (some centres undefined) | -2.0%[5.75 µM] | 33.5% | u | 44.7µM* | u
O=C(CN1C(=O)NC2(CCCc3ccccc32)C1=O)c1ccccc1F (centres undefined) | x | 18.1% | x | x | x
O=C(NC1CC1)C1=C[C@@H](c2coc3ccccc3c2=O)C[C@@H](OCCCCO)O1 | 32.5% | -12.3% | -14.4% | 44.7µM* | -0.1%
COc1ccc(NC(=O)C2CCN(S(=O)(=O)c3cccc4nonc34)CC2)cc1OC | 13.8% | -4.9% | -8.7% | 0.8% | 2.6%
C=CCN1C(=O)C(O)(CC(=O)c2ccc(OC)cc2OC)c2cc(Br)ccc21 (centres undefined) | -0.7% | 1.3% | 11.7µM* | -7.0% | -12.7%
COc1ccc2sc(-c3ccccc3OC)c(C#CCCO)c2c1 | u | -15.2% | u | u | x
COc1ccccc1CCNC(=O)C(=O)NCC(c1ccco1)S(=O)(=O)c1ccccc1 (centres undefined) | x | x | x | 35.5µM* | x
CC(=O)OCC(=O)c1ccc2ccn(C(C)=O)c2c1 | 10.4µM* | -2.9% | 3.8% | 4.8% | -6.4%
CN1CCN(c2nc(-c3cccs3)cs2)CC1 | 46.8% | -11.9% | 41.1% | -12.2% | x
O=C(Nc1ccccc1Cc1ccccc1)c1oc2ccccc2c1COc1ccccc1 | 10.4µM* | -11.3%[2.32 µM] | u | -3.3% | 10.5%
N#Cc1c(SCC(=O)Nc2nc3ccccc3s2)sc2c(O)cc(=O)[nH]c12 | 2.0% | u | u | -35.7% | x
Cc1cc(-n2c(C)nc3ccccc3c2=O)ccc1NC(=O)c1cccc([N+](=O)[O-])c1 | x | x | x | 15.6% | x
CCc1ccc(OCC2c3cc(OC)c(OC)cc3CCN2C(=S)NC)cc1 (centres undefined) | u | -25.6% | u | 4.3% | x
CCN1CCN(C(=O)CN(CC)S(=O)(=O)c2ccc(F)cc2)CC1 | 3.29µM* | 14.8% | -6.7% | -0.2% | 6.7%
N#C/C(=C\c1ccc(OC(=O)c2ccccn2)cc1)C(N)=O | 30.6% | -3.5% | -2.4% | 39.8µM* | -1.4%
COc1ccccc1C(CC(=O)Nc1ccccc1C)c1ccc(OC(C)C)cc1 (centres undefined) | u | -2.9% | 14.7µM* | 0.1% | -3.0%
CCCC(=O)NC(c1ccc(OC)cc1)c1c(O)ccc2ccccc12 (centres undefined) | -0.9% | -1.2% | 11.7µM* | -13.6% | -25.1%
N#CC12COC3(CCCCC3C1(C#N)C#N)OC2=N (centres undefined) | 21.8% | -3.6% | 6.9% | 17.8µM* | 4.7%
O=C(CSc1nc2ccccc2c(=O)n1-c1ccc(F)cc1)Nc1ccc(Cl)c(S(=O)(=O)N2CCOCC2)c1 | 5.86µM* | -10.1% | 9.28µM* | -16.2% | u
